Source: PubChem BioAssay (EPA / NIEHS)
Where “and” joins values, the source holds several entries; their conditions need not be identical. Equal entries are not always repeated. Inconclusive results are not listed. More than one record can exist for a structure, and the calls need not agree. Calls of active or inactive are those of the source. The calls were made as follows: active = hit-call score of the fitted dose curve at least 0.9, where 1 is the maximum; inconclusive = response in the unintended direction; inactive = score below 0.9.

molecular target: Cellular tumor antigen p53 (Homo sapiens) (UniProt P04637); test: TOX21_p53_BLA_p5_ratio: Tox21 HCT-116 p53 Agonism Beta-lactamase Assay, Ratio, Phase 5 (AID 2283599)
Excerpt: TOX21_p53_BLA_p5 is a cell-based, single-readout assay that uses HCT116, a human intestinal cell line, […] in a 1536-well plate.TOX21_p53_BLA_p5_ratio is an assay readout measuring reporter gene via receptor activity and designed using inducible reporter (beta lactamase induction) detected with GAL4 b-lactamase reporter gene. The signal is derived from the ratio of cleaved (ch2) to uncleaved (ch1) reporter gene substrate used as the measure of target activity.Data from the assay component TOX21_p53_BLA_p5_ratio was analyzed into 1 assay endpoint. This assay endpoint, TOX21_p53_BLA_p5_ratio, was analyzed in the positive analysis fitting direction relative to DMSO as the negative control and baseline of activity. Using a type of inducible reporter, gain-of-signal activity can be used to understand changes in the reporter gene as they relate to the gene TP53. Furthermore, this assay endpoint can be referred to as a primary readout, because this assay has produced multiple assay endpoints and this ratio serves a reporter gene function to understand target activity. To generalize the intended target to other relatable targets, this assay endpoint is annotated to the DNA binding intended target family, where the subfamily is tumor suppressor.
Thawing Method: Place 14 mL of pre-warmed thaw medium into a 15 mL of conical tub. Remove the vial of cells to be thawed from liquid nitrogen and thaw rapidly by placing at 37C in a water bath with gentle agitation for 1-2 minutes. Decontaminate the vial by wiping with 70% ethanol before opening in a biological safety cabinet. Transfer the vial contents drop-wise into 14 mL of thaw medium in a sterile 15-mL conical tub. Centrifuge cells at 900 rpm for 4 minutes and resuspend in thaw medium. Transfer contents to the T75 tissue culture flask containing Thaw Medium and place flask in a humidified 37C/5% CO2 incubator. Switch to growth medium at first passage.Propagation Method: Aspirate medium, rinse once in DPBS, add 0.25% Trypsin/EDTA and swirl to coat the cell evenly. Add an equal volume of Growth Medium to inactivate Trypsin after 2-3 minutes incubation at 37C. Centrifuge cells at 900 rpm for 4 minutes and resuspend in growth medium. Cell should be passage or fed at least twice a week.Assay Protocol: Harvest cells from culture in growth medium and resuspend in assay medium. 2.2 Dispense 4000 cells/5 uL/well into 1536-well black/clear bottom plates using a Multidrop dispenser. After the cells were incubated at 37C for 5 hours, 23 nL of compounds dissolved in DMSO were transferred to the assay plate by a PinTool resulting in a 217-fold dilution. Incubate the plates for 16 hours at 37C, 5% CO2. Add 1 uL of 6X LiveBLAzer FRET B/G (CCF4-AM) Substrate Mixture to each well using a BioRAPTR dispenser and incubate the plates at room temperature for 2 hours. Measure fluorescence intensity at 460 and 530 nm emission and 405 nm excitation by an Envision detector. Data is expressed as the ratio of 460nm/530nm emissions. Add 4 uL of Cell-titer Glo to each well using BioRAPTR and incubate the plates at room temperature for 2 hours. Measure fluorescence intensity by a VewLux plate reader.

Sequence of Cellular tumor antigen p53 (Homo sapiens) (P04637 whole entry, looked up, the tested form may be a part): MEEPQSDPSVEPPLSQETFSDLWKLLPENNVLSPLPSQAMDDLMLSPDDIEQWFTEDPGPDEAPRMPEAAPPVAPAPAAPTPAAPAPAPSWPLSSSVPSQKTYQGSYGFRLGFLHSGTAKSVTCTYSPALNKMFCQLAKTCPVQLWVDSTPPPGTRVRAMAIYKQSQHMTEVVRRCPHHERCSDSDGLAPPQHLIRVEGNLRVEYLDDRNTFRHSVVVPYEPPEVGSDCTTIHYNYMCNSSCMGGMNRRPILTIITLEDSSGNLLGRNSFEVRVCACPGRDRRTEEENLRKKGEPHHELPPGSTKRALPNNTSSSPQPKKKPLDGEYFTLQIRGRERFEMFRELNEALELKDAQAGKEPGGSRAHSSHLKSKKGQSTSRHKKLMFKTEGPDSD

SMILES	outcome	AC50
COc1cccc(C(=O)CCN[C@@H](C)[C@H](O)c2ccccc2)c1	inactive	
CN[C@H]1C[C@@H](N)[C@H](O)[C@@H](O[C@@H]2O[C@H](CO)[C@H](O)[C@@H]3OC4(O[C@H]23)O[C@H](C(N)CO)[C@H](O)[C@H](O)C4O)[C@@H]1O (stereo not given in full)	inactive	
CCCC[N+]1(C)[C@@H]2CC(OC(=O)[C@H](CO)c3ccccc3)C[C@H]1[C@@H]1O[C@@H]12 (stereo not given in full)	inactive	
CC(=O)c1cc2c(cc1C)C(C)(C)C(C)CC2(C)C (stereo not given)	inactive	
N#CCCl	inactive	
CCN(CCO)CCn1c(Cc2ccccc2)nc2c1c(=O)n(C)c(=O)n2C	inactive	
ClC1=C(Cl)C2(Cl)C(CBr)CC1(Cl)C2(Cl)Cl (stereo not given)	inactive	
Oc1ccc(C2(c3ccc(O)cc3)c3ccccc3-c3ccccc32)cc1		76.6 µM (active)
Oc1ccc(Cl)c(Cl)c1	inactive	
O=[N+]([O-])/C=C/c1ccccc1	inactive	
CC(NC(C)(C)C)C(=O)c1cccc(Cl)c1 (stereo not given)	inactive	
CCCCNCC(O)c1ccc(O)cc1 (stereo not given)	inactive	
CC1CCCC1.[C-]#[O+].[C-]#[O+].[C-]#[O+].[Mn]	inactive	
O=C1C(=O)c2cccc3cccc1c23	inactive	
C[C@@H](Cc1ccccc1)NCCC(c1ccccc1)c1ccccc1	inactive	
C=CCOCC1CO1 (stereo not given)	inactive	
Clc1ccc(C(Cl)(Cl)Cl)cc1Cl	inactive	
NNC(=O)c1cccnc1	inactive	
Oc1ccc(C2(c3ccc(O)cc3)CCCCC2)cc1		82.3 µM (active)

SMILES	outcome	AC50
OCC(Br)CBr (stereo not given)	inactive	
CCCCc1c(C)nc(NCC)[nH]c1=O	inactive	
CC(C)=CCOc1c2occc2cc2ccc(=O)oc12	inactive	
Cc1nnc2n1-c1ccc(Cl)cc1C(c1ccccc1)=NC2	inactive	
O=C(O)CCCO	inactive	
O=C(CCl)c1ccccc1	inactive	
O=Cc1ccccc1	inactive	
C(CCOCC1CO1)COCC1CO1 (stereo not given)	inactive	
C[C@]12CC[C@H]3[C@@H](CCC4=CC(=O)CC[C@@H]43)[C@@H]1CC[C@@H]2O	inactive	
C=C(Cl)CCl	inactive	
C[N+]1(C)[C@@H]2CC[C@H]1CC(OC(=O)c1c[nH]c3ccccc13)C2 (stereo not given in full)	inactive	
N#CCCCCC#N	inactive	
CCCCCCCCCCCCCC[P+](CCCCCC)(CCCCCC)CCCCCC	inactive	59.5 µM (active) and 58.6 µM (active)
CCC1(c2cnc[nH]2)Cc2ccccc2C1	inactive	
CCCCCCCCCCCCCCCCn1cc[n+](C)c1	inactive	78.3 µM (active) and 41.3 µM (active)
O=[N+]([O-])c1ccc([As](=O)(O)O)cc1	inactive	
CCCN1CCC[C@@H]2Cc3nc(N)ncc3C[C@H]21	inactive	
CNC(C)Cc1ccccc1 (stereo not given)	inactive	
O=C(NC(=O)c1c(F)cccc1F)Nc1ccc(Oc2ccc(C(F)(F)F)cc2Cl)cc1F	inactive	
